Drawing on PubChem BioAssay (NCATS), this text covers Potency for 40 compounds.

Records with an inconclusive call do not appear. A call without a number means that no potency is given here. Active and inactive are the calls of the source. Calls follow the shape of the dose curve; as a rule, active = well fitted cell-killing curve with a large enough effect; inconclusive = small, poorly fitted or top-dose-only effect; inactive = flat fitted curve, though single readings scatter.
Potency is read from the fitted curve at half-maximal effect.

A short description of this experiment: KB-8-5-11 Cancer Cell Toxicity qHTS against the NCATS CANVASS Library (AID 1347364). Also: nearly all actives have a fitted effect of over 75% in size. Particulars: KB-8-5-11 MDR cells viability, CellTiter-Glo, 72 h; series mostly up to 46.1 µM. The text has this: Natural products and their derivatives continue to be wellsprings of nascent therapeutic potential. However, many laboratories have limited resources for biological evaluation, leaving their previously isolated or synthesized compounds largely or completely untested. To address this issue, the Canvass library of natural products was assembled (https://tripod.nih.gov/canvass), in collaboration with academic and industry researchers, for quantitative high-throughput screening (qHTS) across a diverse set of cell-based and biochemical assays. The pure (>85% purity by liquid chromatography/mass spectrometry [LC/MS]) Canvass library of 346 natural products were submitted by 45 academic laboratories and companies around the world. We collected pure natural products to circumvent deconvolution and structure elucidation due to time and resource limitations. The library was formatted into 1536-well plates and evaluated in 50 qHTS (in an 11-pnt concentration series) bioassays with broad scope of disease-relevant mechanisms. The resulting data set from 50 different assays was then systematically analyzed to identify overall trends and specific natural products with interesting biological activities. Reported herein are the results of each individual qHTS and their corresponding assay protocol. […] National Center for Advancing Translational Sciences (NCATS), Rockville, MD National Institute of Health (NIH), Bethesda, Maryland
Cancer Cell Toxicity qHTS protocol 1. In a 1536 well, tissue culture treated white solid bottom plates (Corning 7494), 5 uL of KB-8-5-11 cell solution (final concentration of 500 cells / well) was dispensed using the Multidrop Combi dispenser (Thermo Fisher Scientific) into columns 3-48, rows 1-32. DMEM + 10% FBS + 100 U/mL penicillin / 100ug/mL streptomycin media solution was dispensed into column 1-2, row 1-32 also using the Multidrop Combi dispenser. For follow-up confirmation, KB 8-5-11 was also plated in medium supplemented with 1uM tariquidar. 2. Control and Compounds were pin transferred (~23nL volume) to the assay plates via Wako Pin-tool (Wako Automation, Richmond VA) equipped with a 1536 pin head. The compounds were transferred to columns 5-48 resulting in a final concentration ranging from 0.17 nM to 103 uM. Dose response titration of Bortezomib was pin transferred into column 3, rows 1-32 (2mM; 1:2 dilution; 16 points; n = 2) resulting to a final concentration range of 0.3nM - 9.2uM. 3. The assay plates were further incubated in the at 37C, 5% CO2, 95% Rh for 72 hr. 4. After incubation, 2.5uL of CellTiter-Glo reagent (Promega) was added to the assay plates (column 1-48, rows 1-32) using the Multidrop Combi dispenser. 5. The assay plates were incubated at room temperature for 10 minutes. 6. Luminescence signal was acquired via the ViewLux plate reader (PerkinElmer) using a clear emission filter, 1 sec exposure, and 1x binning settings.
For the compound `O=C1CC2OCC=C3CN4C5CC3C2[C@@H]2N1c1ccccc1[C@]52C[C@@H]4C1=C[C@H]2C3CC4N(CC[C@@]45c4ccccc4N(C1=O)[C@@H]25)C/C3=C/CO` (stereo not given in full), the Potency is 18.7 µM (active). The same measure for `C=C[C@](Cl)(CBr)CCC=C(C)C`: “inactive”; for `O=C1CCC(=O)N(O)CCCCCNC(=O)CCC(=O)N(O)CCCCCNC(=O)CCC(=O)N(O)CCCCCN1`: “inactive”. As for `C=C(Cl)[C@](Cl)(CBr)CC[C@@H](Br)C(C)(C)Cl`, the figure is 9.35 µM (active); as for `C/C=C1/CN2C3CC1C1C=CC(=O)N4c5ccccc5[C@@]3(C[C@@H]2C2=C[C@H]3C5CC6N(CC[C@@]67c6ccccc6N(C2=O)[C@@H]37)C/C5=C/C)[C@H]14` (stereo not given in full), 9.35 µM (active); as for `CN1C(=O)C(=O)N2C(=C[C@]3(c4c[nH]c5ccccc45)c4ccccc4N[C@H]23)C1=O`, “inactive”. As for `O=C1CC(c2ccc(O)cc2)Oc2cc(O)cc(O)c21` (stereo not given), the Potency entry is “inactive”.

Take `COc1cc([C@@H]2c3cc4c(cc3C[C@@]3(O[C@@H]5O[C@H](CO)[C@@H](O)[C@H](O)[C@H]5O)COC(=O)[C@H]23)OCO4)cc(OC)c1OC`: the Potency was 0.0526 µM (active).

Regarding `C=CC(C)(C)C(=O)[C@@H](C)[C@@H]1CC[C@@](C)(C=C)O1`, the Potency result is “inactive”. The same measure for `C/C=C(/CO)C(=O)O[C@@H]1[C@H](O)[C@@H](C(=O)OC)O[C@@H]2C[C@H]3OC(n4cnc5c(N)ncnc54)[C@H](OC)[C@H]3O[C@@]12O` (stereo not given in full): “inactive”; for `CC(=O)Oc1cc2c(c(OC(C)=O)c1C1CCc3cc(Cl)c(Cl)n31)C(=O)n1c-2cc(Cl)c1Cl` (stereo not given): 14.8 µM (active); for `CO[C@H]1/C=C/CCCCC(=O)O[C@@H](/C(C)=C/[C@H](C)C(=O)C[C@H](O)CC2CC(=O)NC(=O)C2)[C@@H](C)C1`: “inactive”.

For the compound `COC1C(C)OC(OCC23C[C@@H]4[C@H](C)CC[C@H]4C4(C=O)CC2C=C(C(C)C)C34C(=O)O)[C@@H](O)[C@H]1O` (stereo not given in full), the Potency result is “inactive”. As for `CO/C=C/C(=O)c1cc2cnc3c(N)cc(=NC(=O)C(C)C)c([nH]1)c23`, the figure is 0.296 µM (active); as for `O[C@H]1C=C2[C@H]3CN(Cc4cc5c(cc43)OCO5)[C@H]2C[C@@H]1O`, 10.5 µM (active). As for `COc1cc2c(cc1OC)[C@@H](c1ccc3c(c1)OCO3)C(C)C(C)C2=O` (stereo not given in full), the Potency is 18.7 µM (active).

For `CC[C@H](O)CCCCC[C@@H]1NC(=O)[C@H]2CCCCN2C(=O)[C@H]([C@H](C)CC)NC(=O)[C@H](Cc2cn(OC)c3ccccc23)NC1=O`, the Potency entry is “inactive”. As for `C=C1[C@@]2(C)CC3C4(C)CCC(O)C(C)(C)C4CCC3(C)[C@]1(C(=O)OC)C(=O)C(C)(O)C2=O` (stereo not given in full), the entry is “inactive”; as for `CC1=C[C@H]2[C@H]3C(=O)C(c4ccc(O)cc4)=C[C@@]3(c3ccc(O)cc3)[C@@H]1C(=O)[C@]2(C)O`, 3.72 µM (active); as for `C=C1CCC2C(C)(C(=O)O)CCC(CC/C(C)=C/C(=O)NC(CCC(N)=O)C(=O)O)[C@@]2(C)C1` (stereo not given in full), “inactive”. The same measure for `C/C(=C\[C@H](C)C(=O)C[C@H](O)CC1CC(=O)NC(=O)C1)[C@@H]1OC(=O)CCCC/C=C/[C@@H](O)C[C@@H]1C`: “inactive”; for `CO[C@@H](C[C@@H](C)[C@@H](O)/C=C/C=C/CNC(=O)C(C)(C)[C@H](O)\C(C)=C/C=C\C=C\Cc1cnco1)[C@]1(O)[C@@H](C)C(=O)N(C)[C@@]12COC2=O`: “inactive”; for `C/C(=C\[C@@H](C)CC/C=C/CC/C=C/C(=O)O)[C@@H](O)[C@H](C)C(=O)CCCC1CC(=O)NC(=O)C1`: “inactive”. `COC12OC1(C13OC1(OC)C(=O)c1cc4cc(C)oc(=O)c4c(O)c1C3O)C(O)c1c(cc3cc(C)oc(=O)c3c1O)C2=O` (stereo not given): the Potency entry was “inactive”. As for `CC(=O)N[C@H](C)c1nc(/C=C/C=C/C(=O)CC2CC(=O)CC[C@]2(C)O)cs1` (stereo not given in full), the entry is “inactive”; as for `C/C1=C/[C@@H](C)[C@H](O)[C@@H](O)/C=C/CC/C=C/C(=O)O[C@@H]1[C@H](C)C(=O)/C=C/CC1CC(=O)NC(=O)C1`, “inactive”; as for `O=Cc1ccc2n1C[C@]1(OC2)O[C@H](CO)[C@@H](O)[C@@H]1O`, “inactive”. On to `O=c1cc(-c2ccc(O)cc2)oc2cc(O)c([C@@H]3OC(CO)[C@H](O)[C@@H](O)[C@H]3O)c(O)c12` (stereo not given in full), for which the Potency entry is “inactive”. `Cc1cc(O)cc2c1C(=O)c1c(O)cc(O)cc1C2=O`: the Potency result is “inactive”. As for `CC(C)=CCCC(C)(O)[C@H]1CC=C(C)C(O)C1` (stereo not given in full), the entry is “inactive”; as for `CN1CC[C@@]2([C@@]34CCN(C)[C@@H]3Nc3ccccc34)c3ccccc3N[C@@H]12`, “inactive”; as for `CC1(C)CC[C@]2(CO)CC[C@]3(C)C(=CCC4[C@@]5(C)CC[C@H](O)C(C)(C)C5CC[C@]43C)C2C1` (stereo not given in full), “inactive”.

Take `C=C[C@]1(C)CC[C@@H]([C@H](C)C(=O)CC=C(C)C)O1`: the Potency entry is “inactive”. As for `C=CC(CCCCC)C1C(=O)NC(=O)C1C(=O)C1C2C(C)CC(C(=O)O)CC2CC1(O)C(=O)/C=C/C` (stereo not given), the entry is “inactive”; as for `COC(=O)[C@]1([C@H]2CCC(=O)O2)CC(=O)c2c(O)cc(C)cc2O1`, “inactive”; as for `CC1=C(C)C(=O)OC(C(C)C2(O)CCC3C4C5OC5C5(O)CC=CC(=O)C5(C)C4CCC32C)C1` (stereo not given), “inactive”.

Take `CC(C)=CC[C@H]1C[C@@]2(CC=C(C)C)C(=O)[C@](CC=C(C)C)(C(=O)C(C(=O)c3ccccc3)=C2O)C1(C)C`: the Potency is 20.9 µM (active).

As to `CCC(C)=C1OC(=O)[C@H](C)[C@H](O)[C@H](Cc2cccnc2)NC(=O)C(NC(=O)c2ncccc2O)C(C)OC1=O` (stereo not given in full), the Potency entry was “inactive”. As for `CC[C@@H]1C[C@@]2(CC)OC(=O)[C@@]3(CC)[C@H](CC)[C@@H]1[C@@H]23`, the entry is “inactive”; as for `C[C@H]1C=C[C@H]2CCCC[C@@H]2[C@H]1C(=O)[C@H]1CC2=C(C(=O)O)CCN2C1=O`, “inactive”.
